Experimental data published in PubChem BioAssay (NCATS).
Inconclusive results are not listed. Entries that show only a call come without a potency. Calls of active or inactive are those of the source. Calls come from the whole dose curve; as a rule, active = well fitted inhibition curve with a large enough effect; inconclusive = small, poorly fitted or top-dose-only effect; inactive = flat fitted curve, though single readings scatter.

Molecular target: Calcium and integrin-binding protein 1 (Homo sapiens) (UniProt Q99828)
Sequence (Q99828 whole entry, looked up): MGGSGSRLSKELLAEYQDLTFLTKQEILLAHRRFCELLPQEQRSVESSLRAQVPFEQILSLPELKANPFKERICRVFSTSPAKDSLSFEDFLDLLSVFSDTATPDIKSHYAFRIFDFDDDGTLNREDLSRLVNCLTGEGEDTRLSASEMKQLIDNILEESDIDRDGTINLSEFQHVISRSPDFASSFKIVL
Assay: Primary qHTS for Identification of Calcium Integrin Binding Protein 1 (CIB1) Competitor (AID 1508620);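 note: GST tagged CIB1 binding a fluorescein labelled alphaIIb integrin peptide tracer; top concentration of the series differs between compounds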
Conditions: CIB1-GST / FITC-alphaIIb peptide fluorescence polarization; series mostly up to 114 µM
Procedure, shortened: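 Fluorescence polarization competition: CIB1-GST (1 uM final) preincubated with compound 15 min at room temperature, then FITC-labeled alphaIIb peptide (100 nM final) added for another 15 min. Polarization read at Ex 480/Em 540.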

**Q.** With CCC(=O)NC(c1cc(Cl)c2ccccc2c1O)C1CC1 (stereo not given) as the compound, how does the Potency read?
**A.** inactive

**Q.** With COc1cc(OC)cc(C2=Nn3c(nnc3-c3cccc(OC)c3)SC2)c1 as the compound, how does the Potency read?
**A.** inactive

**Q.** Which Potency does the source give for O=C1c2ccccc2NC(c2ccc(-c3ccc(F)cc3)o2)N1O (stereo not given) here?
**A.** inactive

**Q.** With COc1cccc(C2=Nn3c(nnc3-c3cccc(OC)c3)SC2)c1 as the compound, how does the Potency read?
**A.** inactive

**Q.** With Cc1cnc(-c2ccccc2C(F)F)nc1NCC1CN(c2cnccn2)C1 as the compound, how does the Potency read?
**A.** inactive
